Measured values from ChEMBL document CHEMBL3988442, “University of Dundee, Small-Polar-MMV Screening Library” (2021).
Where “and” joins values, the source holds several entries; their conditions need not be identical. Identical values can stand only once. In all, about 34,000 compounds went through this assay and about 290 (0.85%) showed an effect of 50% or more. Only a selection was taken, and strong results are over-represented in it overall.

Tested on: Plasmodium falciparum
Assay: Plasmodium falciparum sporozoite viability assay
Type: functional, organism-based
Set-up: scale not given: in the data most compounds retested in dose-response had high values

Structure (SMILES) | Percent Effect [%] | Percent Effect (10 mM as filed; unlikely as a test dose)
c1ccn2c(C3CCCN3Cc3nc(C4CC4)no3)nnc2c1 (configuration not stated) | -1.432 | –
CN(C)C(=O)CN1CCC2(CC1)CC(=O)c1c(ccc3ccccc13)O2 | 16.77 | –
O=C(CCc1ccc2c(c1)OCO2)N1CCCC(n2cccn2)C1 (configuration not stated) | – | -3.407% and -9.243% and -9.365%
CN1CCN(C(=O)[C@H]2CC[C@@H]3[C@@H](CCN3Cc3nccs3)O2)CC1 | -3.61 | –
CC(Cn1cccn1)NC(=O)NCCc1cccs1 (configuration not stated) | -5.389 | –
COCCN(C)c1ccc(NCc2cscn2)nc1 | – | 95.11% and 93.26%
Fc1cccc(-c2nc(CN3CCCC3Cn3cccn3)co2)c1 (configuration not stated) | 3.787 | –
C[C@]1(O)CN(CCO)CC[C@@H]1Oc1cccc(F)c1 | 17.57 | –
Cc1cccc(CN2C[C@@H]3CN(C(=O)C4CC=CC4)C[C@@H]3C2=O)n1 | -3.24 | –
COc1cc(F)c(NCc2nc3ccccc3n2C)cc1OC | – | 61.41% and 85.71% and 92.05%
CCc1ncc(CN(C)C2CCN(C(C)C)CC2)cn1.O=C(O)CC(O)(CC(=O)O)C(=O)O | 7.243 | –
Cc1ccccc1OC1CCN(S(=O)(=O)c2c(C)n[nH]c2C)CC1 | 0.8951 | –
Cc1nc(NCc2cccc(F)c2)cc(C2CCNCC2)n1.Cl | 0.8951 | –
O=C(NCCNc1cc(N2CCCC2)cnn1)Nc1ccccc1F | – | 88.21% and 92.16%
CN1CCCC1c1ccc(C(=O)N2CCc3ccccc3C2)s1 (configuration not stated) | – | 96.19% and 93.66% and 95.32%
O[C@H]1CN(CCOc2ccc(F)cc2)CC[C@@]12CCCO2 | – | 66.45% and 84.39% and 80.81%
COc1ccccc1OCCNC(=O)CN1CCc2cncnc2C1 | -7.271 | –
N#Cc1cc(NC(=O)c2ccccc2)ccc1N1CCC(O)CC1 | -10.71 | –
CCn1cnnc1CNC(=O)N1CCC(CN2CCCCCC2)CC1 | 4.778 | –

Structure (SMILES) | Percent Effect [%] | Percent Effect (10 mM as filed; unlikely as a test dose)
Cc1cnn(CC2CCCCN2Cc2nc(N)c3ccccc3n2)c1 (configuration not stated) | – | 41.2% and 50.14% and 52.23%
Cc1cc(C)n(CC2CN(Cc3ccccn3)CCO2)n1 (configuration not stated) | 1.241 | –
O=C(CCOc1ccccc1F)N1CCC(O)CC1 | – | -2.056% and -15.58% and -4.248%
CC(=O)N1CCc2ncc(CNC(=O)C3CCC3)n2CC1 | -7.632 | –
CC(C)CN(C)Cc1nc2c(cnn2C)c(=O)[nH]1 | 7.587 | –
O=C(c1ccc(C2CCCO2)s1)N1Cc2ccccc2C1 (configuration not stated) | – | -3.474% and -5.294% and -6.784%
c1ccc(-c2nnc(N3CCCC4(CCOC4)C3)s2)cc1 (configuration not stated) | – | 67.59% and 93.8% and 88.49%
Cc1cc(CN(C)C(=O)c2ccc(OC(C)C)nc2)no1 | 6.375 | –
COc1ccc2c(c1)CN(c1cc(N3CCCC3CO)ncn1)CC2 (configuration not stated) | -18.73 | –
COc1ccc(S(=O)(=O)N2C[C@@H]3CN(C)CCO[C@@H]3C2)cc1 | 1.798 | –
CCN(CC)c1ccc(NC(=O)NCC2CCOC2)cn1 (configuration not stated) | – | -11.53% and -8.697%
CC(O)CNCc1ccc(OCc2ccc3c(c2)OCCO3)cc1.Cl (configuration not stated) | – | 88.95% and 91.02% and 83.06%
COc1ccc2cc(C(=O)N3CCCC3Cn3cc(C)cn3)[nH]c2c1 (configuration not stated) | -1.066 | –
O=C(NCC1CC1)[C@H]1C[C@H]2OCC[C@H]2N(Cc2ccoc2)C1 | -11.2 | –
CN1CCN(C2CCN(CCOc3ccccc3)CC2)C1=O | 2.798 | –
Cc1ccc(OCc2occc2C(=O)N2CCOC(C(=O)O)C2)cc1 (configuration not stated) | 16.87 | –
Cc1cc(CN2CCN(C(=O)CCCc3nc(C(C)C)no3)CC2)on1 | 13.41 | –
O=C(O)C(F)(F)F.O=C(c1ccccc1)N1CCCC2(CCN2Cc2cccc(F)c2)C1 (configuration not stated) | 4.203 | –
COCCn1ccc2c(NC(=O)c3n[nH]c4c3CCC4)cccc21 | – | -3.571% and -16.58% and -12.91%

Structure (SMILES) | Percent Effect [%] | Percent Effect (10 mM as filed; unlikely as a test dose)
CCn1cc(CN2CCCN(C(=O)c3ccccc3OC)CC2)cn1 | 5.544 | –
COc1ccc(NC(=O)NC(C)c2nc[nH]n2)cc1 (configuration not stated) | – | -24.45% and -7.709% and -11.14%
CC(=O)N[C@H]1CCO[C@@H](c2cccc(NC(=O)c3cccc(F)c3)c2)C1 | – | 55.02% and 42.93% and 54.57%
COc1cccc(CSCC2=Nc3ccccc3S(=O)(=O)N2)c1 | -15.51 | –
CC(C)c1n[nH]c(C(=O)Nc2ccccn2)c1Br | – | 107.3% and 96.92% and 105.3%
CC(C)Oc1ccc2c(NC(=O)[C@H](C)O)nn(CC(F)(F)F)c2c1 | – | -22.23% and -11.46%
Cc1nn(C)cc1CN(C)Cc1cc2c(cc1OC(F)F)OCO2 | 5.075 | –
CN(Cc1ccccc1)C(=O)CCNc1ncccc1C#N | -0.1304 | –
COc1ccc2c(c1)c(-c1nc(N(C)C)ncc1CN)cn2C | 23.78 | –
C[C@H](NS(C)(=O)=O)C(=O)NCc1cc(-c2ccco2)n(CC(F)(F)F)n1 | 3.472 | –
Cc1ccc(-c2nc(CN3CCc4cnc(C)nc4C3)no2)cc1 | 16.875 | –
COc1cccc(-c2noc(C3CCN(CC4CCCCC4)C3)n2)c1.Cl (configuration not stated) | – | -10.94% and -15.38% and -3.133%
CN(Cc1ccncc1)C1CC2(CCN(Cc3ccccn3)CC2)C1 | -12.29 | –
CC(C)c1n[nH]c(C(=O)Nc2ccncc2)c1Br | – | 98.93% and 67.14% and 45.46%
Cc1noc(C2CCN(C(=O)Nc3ccc(N(C)C)nc3)CC2)n1 | – | 63.01% and 33.92% and 30.08%
COC(=O)[C@@H]1CN(C(=O)c2cscn2)C[C@H]1c1ccc(OC)cc1 | 5.827 | –
Cc1ccc(-c2ccc(C3CNCCO3)nc2)cc1.Cl (configuration not stated) | – | 90.92% and 91.35% and 89.87%
CCOc1cc([C@H]2N[C@@H](c3nc(C)cs3)Cc3ccsc32)ccc1OC | 5.89 | –
COc1ccc(C(CO)NC(=O)Nc2cccc(C(C)=O)c2)cc1 (configuration not stated) | – | 15.43% and 22.65%
